40 compounds from PubChem BioAssay (Tox21) can be followed below.

Unmarked numbers belong to inactive results. Calls come from the whole dose curve; as a rule, active = well fitted curve in the direction sought with a large enough effect in the repeat runs; inconclusive = weak or mixed curves; inactive = flat fitted curve, though single readings scatter.
% is set by controls: 0 for no effect and ±100 for the full control effect.

This assay can be described thus: qHTS assay to test for compound auto fluorescence at 590 nm (red) in HepG2 cell free culture (AID 720684). The settings on record: cell-free medium autofluorescence, red 540/590 nm; series mostly up to 91.3 µM; fluorescence, % of Rose Bengal: at the top concentration. The text has this: U.S. Tox21 Program National Center for Advancing Translational Sciences [NCATS] NIH Chemical Genomics Center [NCGC] U.S. Environmental Protection Agency [EPA] National Institutes of Environmental Health Sciences [NIEHS] National Toxicology Program [NTP] U.S. Food and Drug Administration [FDA] Tox21 Assay Overview: Compound auto fluorescence often interferes with screening of the compound library against various biological targets and signaling pathways. Some of these compounds may have fluorophoric properties. Such properties may interfere with the assay outputs resulting in false positives and/or negatives. To decrease such complications and ensure the compound activities are relevant in terms of biological response, the Tox21 10K compound library was screened for auto fluorescence. From the fluorophores used as reporter signals in our screening assays, the auto fluorescence equivalencies of compounds against three fluorophores have been evaluated: Triamterene, Fluorescein and Rose Bengal sodium for blue, green and red fluorescence, respectively. The fluorescence intensities were measured using Excitation/Emission wavelengths at 405/460nm, 485/535nm and 540/590nm for blue, green and red labels, respectively. This assay includes the red fluorescence data.
Tox21 Assay Protocol Summary: 5 uL of culture medium (MEM containing 10% FBS) per well was dispensed into black wall/clear bottom 1536-well plates using a Multidrop Combi Dispenser (ThermoFisher Scientific, Waltham, MA). After 23 nL compound or DMSO vehicle was transferred into assay plate by a pintool work station (Kalypsys, San Diego, CA), fluorescence intensities in the assay plates were measured by an Envision (PerkinElmer, Shelton, CT) plate reader using three labels for measuring blue, green and red fluorescence at […] 460, 535 and 590nm respectively.
In general terms: Quantitative high-throughput screening tests each substance at several concentrations.
For the compound `O=C(O)c1ccccc1S`, the “fluorescence, % of Rose Bengal” value was -0.0234% [at 46 µM].

Take `CCCCCOC(=O)Nc1nc(=O)n([C@@H]2O[C@H](C)[C@@H](O)[C@H]2O)cc1F`: the “fluorescence, % of Rose Bengal” value is -0.057% [at 46 µM].

Consider `O=S(=O)(c1cccc2cnccc12)N1CCCNCC1`, for which the “fluorescence, % of Rose Bengal” value is 0.0212% [at 46 µM].

In the case of `Nc1cc(N)cc(C(=O)O)c1`, the “fluorescence, % of Rose Bengal” value was -0.487%.

Consider `C#CC(C)(O)CC(C)C` (stereo not given), for which the “fluorescence, % of Rose Bengal” value was -0.0269%.

For the compound `O=C(O)c1cccc(C(=O)O)n1`, the “fluorescence, % of Rose Bengal” value was -0.0035%.

`CC/C=C\C#N`: the “fluorescence, % of Rose Bengal” value is -0.088%.

In the case of `Nc1[nH]c(=O)ncc1F`, the fluorescence, % of Rose Bengal is 0.311% [at 18.6 µM].

As to `O=C1OC(=O)c2cc([N+](=O)[O-])ccc21`, the “fluorescence, % of Rose Bengal” value is 0.0829%.

As for `CC(C)c1cccc(C(C)C)c1N`, the “fluorescence, % of Rose Bengal” value was -0.0997%.

Take `C=C(C)[C@H]1CC=C(C)CC1`: the “fluorescence, % of Rose Bengal” value was -0.377%.

`CC(C)c1cccc(O)c1`: the “fluorescence, % of Rose Bengal” value was -0.0258% [at 95.7 µM].

On to `COc1cccc(OC)c1`, for which the “fluorescence, % of Rose Bengal” value is -0.239%.

On to `CCCCCCCCCCCCI`, for which the “fluorescence, % of Rose Bengal” value is 0.0502%.

On to `Cc1cc(C)c(NC(=O)CN(CC(=O)O)CC(=O)O)c(C)c1Br`, for which the “fluorescence, % of Rose Bengal” value is 0.0063% [at 46 µM].

Turning to `CSc1ccc(C=O)cc1`, the “fluorescence, % of Rose Bengal” value was -0.419%.

Consider `CN(C)CCn1nnnc1SCC1=C(C(=O)O)N2C(=O)[C@@H](NC(=O)Cc3csc(N)n3)[C@H]2SC1`, for which the fluorescence, % of Rose Bengal was 0.544% [at 18.6 µM].

In the case of `C=CCSCC1Nc2cc(Cl)c(S(N)(=O)=O)cc2S(=O)(=O)N1` (stereo not given), the “fluorescence, % of Rose Bengal” value is 0.0522% [at 46 µM].

Consider `COc1ccc(NC(C)=O)cc1`, for which the “fluorescence, % of Rose Bengal” value is -0.111% [at 95.7 µM].

With `CCN(CC)S(=O)(=O)c1ccc(C(=O)O)cc1`, the “fluorescence, % of Rose Bengal” value is 0.0502% [at 46 µM].

As for `CC(C)(C)OC(=O)N1C[C@@H](F)C[C@H]1C(=O)O`, the “fluorescence, % of Rose Bengal” value was -0.0482% [at 95.7 µM].

As to `COC(=O)CCCCCCCCC(=O)OC`, the “fluorescence, % of Rose Bengal” value is -0.0732%.

Consider `CCCCCCCCN(C)CCCCCCCC`, for which the “fluorescence, % of Rose Bengal” value was -0.161% [at 95.7 µM].

Consider `C=C(C)C(=O)NCCC[N+](C)(C)C`, for which the “fluorescence, % of Rose Bengal” value is -0.112%.

As for `CCOC(=O)Cn1c(=O)sc2cccc(Cl)c21`, the “fluorescence, % of Rose Bengal” value is 0.107%.

On to `NCC[C@H](O)C(=O)N[C@@H]1C[C@H](N)[C@@H](O[C@H]2O[C@H](CN)[C@@H](O)[C@H](O)[C@H]2O)[C@H](O)[C@H]1O[C@H]1O[C@H](CO)[C@@H](O)[C@H](N)[C@H]1O`, for which the “fluorescence, % of Rose Bengal” value is -0.0016% [at 46 µM].

Take `CCCCNc1ccccc1`: the “fluorescence, % of Rose Bengal” value is 0.158%.

Take `C#CC(O)C(CC)CCCC` (stereo not given): the “fluorescence, % of Rose Bengal” value is 0.0386%.

In the case of `NC(=O)c1ncn([C@@H]2O[C@H](CO)[C@@H](O)[C@H]2O)c1O`, the “fluorescence, % of Rose Bengal” value was -0.29% [at 46 µM].

With `CC(C)=CC(=O)O`, the “fluorescence, % of Rose Bengal” value was -0.0333%.

On to `CCCCc1ccc2cccc(S(=O)(=O)O)c2c1`, for which the “fluorescence, % of Rose Bengal” value was 0.0461%.

For the compound `COC(C(=O)O)c1ccccc1` (stereo not given), the “fluorescence, % of Rose Bengal” value is -0.265%.

`C[N+](C)(C)CC[N+]1(C)Cc2c(Cl)c(Cl)c(Cl)c(Cl)c2C1`: the “fluorescence, % of Rose Bengal” value is -0.333% [at 46 µM].

On to `FC(F)(F)C(F)(F)C(F)(F)C(F)(F)C(F)(F)C(F)(F)C(F)(F)C(F)(F)C(F)(F)C(F)(F)F`, for which the fluorescence, % of Rose Bengal was -0.199% [at 9.17 µM].

Regarding `CCN1CCCC1CNC(=O)c1cc(S(N)(=O)=O)ccc1OC` (stereo not given), the “fluorescence, % of Rose Bengal” value was -0.0132%.

In the case of `C=CC(=O)OCCCCCC`, the “fluorescence, % of Rose Bengal” value was -0.247%.

In the case of `Cn1ccc2cc3c(cc21)CCN3C(=O)Nc1cccnc1`, the “fluorescence, % of Rose Bengal” value is 0.0231% [at 46 µM].

On to `CC(=O)O[C@H](CC(=O)[O-])C[N+](C)(C)C`, for which the “fluorescence, % of Rose Bengal” value is 0.034%.

For `C=C(C)[C@@H]1CCC2=CC(=O)C[C@@H](C)[C@]2(C)C1`, the “fluorescence, % of Rose Bengal” value is -0.225%.

As to `OCCCCCCO`, the “fluorescence, % of Rose Bengal” value is -0.29% [at 95.7 µM].
